# Test results published in ChEMBL document CHEMBL2218924, “A broad activity screen in support of a chemogenomic map for kinase signalling research and drug discovery” (Biochem J, 2013).
# What was measured:
# [1] = target: Platelet-derived growth factor receptor alpha (Homo sapiens) (UniProt P16234); settings: at 10 µM
# [2] = target: Platelet-derived growth factor receptor beta (Homo sapiens) (UniProt P09619); settings: at 10 µM
# [3] = target: T1, 3-phosphoinositide-dependent protein kinase 1 (Homo sapiens) (UniProt O15530); settings: at 1 µM
# T1 sequence (whole entry): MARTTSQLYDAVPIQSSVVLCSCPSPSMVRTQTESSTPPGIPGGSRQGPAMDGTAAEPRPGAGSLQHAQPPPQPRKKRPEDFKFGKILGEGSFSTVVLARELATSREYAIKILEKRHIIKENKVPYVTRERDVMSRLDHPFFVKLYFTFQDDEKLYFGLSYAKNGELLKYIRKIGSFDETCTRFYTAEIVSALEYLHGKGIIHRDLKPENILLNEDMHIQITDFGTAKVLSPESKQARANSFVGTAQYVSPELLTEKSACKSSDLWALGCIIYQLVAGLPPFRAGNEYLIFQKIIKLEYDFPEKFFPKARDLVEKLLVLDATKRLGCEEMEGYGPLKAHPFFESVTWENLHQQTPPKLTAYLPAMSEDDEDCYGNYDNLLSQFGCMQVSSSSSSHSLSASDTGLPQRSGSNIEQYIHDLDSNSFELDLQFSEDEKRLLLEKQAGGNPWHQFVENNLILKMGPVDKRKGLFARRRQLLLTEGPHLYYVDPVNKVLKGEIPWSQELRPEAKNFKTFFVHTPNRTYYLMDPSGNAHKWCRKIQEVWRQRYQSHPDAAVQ
# [4] = target: T1, 3-phosphoinositide-dependent protein kinase 1 (Homo sapiens); settings: at 10 µM
# [5] = target: cAMP-dependent protein kinase catalytic subunit alpha (Homo sapiens) (UniProt P17612); settings: at 1 µM
# [6] = target: cAMP-dependent protein kinase catalytic subunit alpha (Homo sapiens) (UniProt P17612); settings: at 10 µM
# [7] = target: RAC-alpha serine/threonine-protein kinase (Homo sapiens) (UniProt P31749); settings: at 1 µM
# [8] = target: RAC-alpha serine/threonine-protein kinase (Homo sapiens) (UniProt P31749); settings: at 10 µM
# [9] = target: RAC-gamma serine/threonine-protein kinase (Homo sapiens) (UniProt Q9Y243); settings: at 10 µM
# [10] = target: Protein kinase C alpha type (Homo sapiens) (UniProt P17252); settings: at 1 µM
# [11] = target: Protein kinase C alpha type (Homo sapiens) (UniProt P17252); settings: at 10 µM
# [12] = target: Protein kinase C beta type (Homo sapiens) (UniProt P05771); settings: at 1 µM
# [13] = target: Protein kinase C beta type (Homo sapiens) (UniProt P05771); settings: at 10 µM
# [14] = target: Protein kinase C beta type (Homo sapiens) (UniProt P05771); settings: at 1 µM; remark: listed apart in the source
# [15] = target: Protein kinase C beta type (Homo sapiens) (UniProt P05771); settings: at 10 µM; remark: listed apart in the source
# [16] = target: Protein kinase C gamma type (Homo sapiens) (UniProt P05129); settings: at 1 µM
# [17] = target: Protein kinase C gamma type (Homo sapiens) (UniProt P05129); settings: at 10 µM
# [18] = target: Protein kinase C delta type (Homo sapiens) (UniProt Q05655); settings: at 1 µM
# [19] = target: Platelet-derived growth factor receptor beta (Homo sapiens) (UniProt P09619); settings: at 1 µM
# [20] = target: RAC-gamma serine/threonine-protein kinase (Homo sapiens) (UniProt Q9Y243); settings: at 1 µM
# Chain of Protein kinase C beta type (Homo sapiens) (P05771 2-671 limits assumed): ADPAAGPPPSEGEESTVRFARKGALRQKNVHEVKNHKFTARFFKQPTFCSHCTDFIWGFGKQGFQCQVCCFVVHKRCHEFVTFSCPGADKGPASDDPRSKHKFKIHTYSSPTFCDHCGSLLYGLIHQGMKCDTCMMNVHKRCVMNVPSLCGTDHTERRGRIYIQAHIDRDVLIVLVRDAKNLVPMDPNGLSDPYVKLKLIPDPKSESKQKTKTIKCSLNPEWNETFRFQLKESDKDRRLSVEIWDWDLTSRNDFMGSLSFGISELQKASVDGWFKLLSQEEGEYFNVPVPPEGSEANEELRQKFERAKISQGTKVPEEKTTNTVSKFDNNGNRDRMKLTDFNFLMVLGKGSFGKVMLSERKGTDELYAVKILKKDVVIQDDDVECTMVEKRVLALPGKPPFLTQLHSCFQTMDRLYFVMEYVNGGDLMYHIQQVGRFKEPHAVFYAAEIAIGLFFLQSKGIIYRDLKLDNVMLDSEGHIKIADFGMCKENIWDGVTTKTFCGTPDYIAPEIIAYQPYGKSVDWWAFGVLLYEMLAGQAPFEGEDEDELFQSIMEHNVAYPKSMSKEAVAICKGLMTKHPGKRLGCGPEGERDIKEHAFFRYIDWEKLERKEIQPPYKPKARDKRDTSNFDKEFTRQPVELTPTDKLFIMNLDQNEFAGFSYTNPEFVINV
# Chain of Protein kinase C delta type (Homo sapiens) (Q05655 whole entry, looked up): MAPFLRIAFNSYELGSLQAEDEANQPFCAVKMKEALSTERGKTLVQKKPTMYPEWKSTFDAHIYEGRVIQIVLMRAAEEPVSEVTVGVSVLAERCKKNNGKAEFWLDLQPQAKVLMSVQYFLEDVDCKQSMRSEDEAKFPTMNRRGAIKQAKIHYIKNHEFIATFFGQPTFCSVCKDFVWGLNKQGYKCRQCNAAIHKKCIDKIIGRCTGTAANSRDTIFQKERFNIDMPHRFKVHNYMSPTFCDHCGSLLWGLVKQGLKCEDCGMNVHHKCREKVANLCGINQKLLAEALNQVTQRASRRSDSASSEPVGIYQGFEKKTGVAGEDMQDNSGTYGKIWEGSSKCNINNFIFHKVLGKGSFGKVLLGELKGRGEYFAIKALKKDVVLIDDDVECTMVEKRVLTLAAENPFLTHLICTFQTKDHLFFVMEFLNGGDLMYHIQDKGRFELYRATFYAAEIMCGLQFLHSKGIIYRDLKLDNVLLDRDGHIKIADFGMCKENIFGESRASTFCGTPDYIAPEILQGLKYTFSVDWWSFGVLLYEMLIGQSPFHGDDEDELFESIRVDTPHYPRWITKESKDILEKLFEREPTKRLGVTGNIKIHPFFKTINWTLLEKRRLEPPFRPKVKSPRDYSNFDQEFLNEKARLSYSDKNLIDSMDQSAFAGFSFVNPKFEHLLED
# Chain of Platelet-derived growth factor receptor alpha (Homo sapiens) (P16234 whole entry): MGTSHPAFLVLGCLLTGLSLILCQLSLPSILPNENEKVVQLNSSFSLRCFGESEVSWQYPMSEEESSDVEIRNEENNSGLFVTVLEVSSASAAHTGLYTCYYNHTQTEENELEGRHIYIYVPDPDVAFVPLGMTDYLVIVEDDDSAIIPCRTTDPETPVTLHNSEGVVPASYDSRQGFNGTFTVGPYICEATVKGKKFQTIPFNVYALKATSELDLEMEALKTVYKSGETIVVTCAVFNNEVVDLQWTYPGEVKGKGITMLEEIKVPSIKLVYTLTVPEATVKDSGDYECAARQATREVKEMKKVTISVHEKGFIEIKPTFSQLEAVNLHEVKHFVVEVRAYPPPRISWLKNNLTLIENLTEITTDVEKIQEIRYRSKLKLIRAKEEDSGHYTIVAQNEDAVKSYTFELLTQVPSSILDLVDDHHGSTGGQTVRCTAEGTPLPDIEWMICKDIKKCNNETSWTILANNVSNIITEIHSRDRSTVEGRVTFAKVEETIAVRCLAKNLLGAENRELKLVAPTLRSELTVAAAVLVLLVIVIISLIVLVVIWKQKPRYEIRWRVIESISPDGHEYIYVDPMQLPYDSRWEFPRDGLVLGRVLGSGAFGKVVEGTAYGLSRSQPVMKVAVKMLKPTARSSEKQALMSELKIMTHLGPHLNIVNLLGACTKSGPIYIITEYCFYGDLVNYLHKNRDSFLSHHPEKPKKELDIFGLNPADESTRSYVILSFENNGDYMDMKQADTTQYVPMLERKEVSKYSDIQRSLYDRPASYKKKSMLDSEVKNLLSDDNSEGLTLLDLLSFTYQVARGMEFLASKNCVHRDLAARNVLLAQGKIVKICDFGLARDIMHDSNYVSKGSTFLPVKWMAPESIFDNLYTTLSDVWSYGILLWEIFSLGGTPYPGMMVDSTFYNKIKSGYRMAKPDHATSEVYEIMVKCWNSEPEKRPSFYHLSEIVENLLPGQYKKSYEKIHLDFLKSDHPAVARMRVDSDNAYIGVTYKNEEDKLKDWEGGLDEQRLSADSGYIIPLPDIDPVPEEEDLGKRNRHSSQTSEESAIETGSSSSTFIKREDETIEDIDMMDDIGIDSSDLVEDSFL
# Chain of RAC-gamma serine/threonine-protein kinase (Homo sapiens) (Q9Y243 whole entry): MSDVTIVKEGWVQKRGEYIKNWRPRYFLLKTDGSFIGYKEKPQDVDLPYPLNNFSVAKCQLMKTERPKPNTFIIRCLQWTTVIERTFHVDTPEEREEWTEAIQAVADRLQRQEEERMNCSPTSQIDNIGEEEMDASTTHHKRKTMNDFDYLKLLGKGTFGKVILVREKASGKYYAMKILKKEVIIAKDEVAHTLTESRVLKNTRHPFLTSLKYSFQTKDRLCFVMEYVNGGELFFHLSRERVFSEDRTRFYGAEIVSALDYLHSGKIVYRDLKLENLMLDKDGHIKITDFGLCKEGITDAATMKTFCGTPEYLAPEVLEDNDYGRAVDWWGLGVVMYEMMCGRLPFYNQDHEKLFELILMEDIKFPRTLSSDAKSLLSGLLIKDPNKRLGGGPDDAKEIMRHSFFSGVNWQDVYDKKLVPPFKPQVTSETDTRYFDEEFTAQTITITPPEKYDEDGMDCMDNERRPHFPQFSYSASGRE
# Chain of RAC-alpha serine/threonine-protein kinase (Homo sapiens) (P31749 whole entry): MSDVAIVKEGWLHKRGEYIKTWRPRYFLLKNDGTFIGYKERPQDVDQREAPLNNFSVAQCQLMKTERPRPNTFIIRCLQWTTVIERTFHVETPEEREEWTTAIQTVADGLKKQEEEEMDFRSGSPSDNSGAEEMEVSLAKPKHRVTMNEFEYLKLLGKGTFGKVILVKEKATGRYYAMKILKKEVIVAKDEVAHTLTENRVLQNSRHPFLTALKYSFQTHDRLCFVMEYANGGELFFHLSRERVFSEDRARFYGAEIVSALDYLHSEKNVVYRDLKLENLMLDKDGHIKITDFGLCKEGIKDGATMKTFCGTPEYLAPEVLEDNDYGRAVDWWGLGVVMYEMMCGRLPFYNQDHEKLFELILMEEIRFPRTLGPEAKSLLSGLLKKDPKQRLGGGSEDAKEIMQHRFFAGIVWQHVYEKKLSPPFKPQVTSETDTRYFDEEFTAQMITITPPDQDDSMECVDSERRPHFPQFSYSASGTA
smiles,measurement,setting,value
O=C1Nc2ccc3ncsc3c2/C1=C/c1c[nH]cn1,residual activity,[1],20%
same,residual activity,[2],29%
same,residual activity,[3],31%
same,residual activity,[4],6%
same,residual activity,[5],25%
same,residual activity,[6],5%
same,residual activity,[7],99%
same,residual activity,[8],106%
same,residual activity,[9],30%
same,residual activity,[10],67%
same,residual activity,[11],18%
same,residual activity,[12],55%
same,residual activity,[13],12%
same,residual activity,[14],67%
same,residual activity,[15],43%
same,residual activity,[16],69%
same,residual activity,[17],21%
same,residual activity,[18],15%
c1cc(-c2cnn3cc(-c4ccc(OCCN5CCCCC5)cc4)cnc23)ccn1,residual activity,[1],3%
same,residual activity,[19],27%
same,residual activity,[2],4%
same,residual activity,[4],84%
same,residual activity,[5],71%
same,residual activity,[6],32%
same,residual activity,[12],118%
same,residual activity,[13],104%
COc1ccc(C(=O)Nc2sc3c(c2C(N)=O)CCCC3)cc1OC,residual activity,[7],103%
same,residual activity,[8],109%
CCc1nc(-c2ccc(OC)cc2)[nH]c1-c1ccncc1,residual activity,[1],109%
same,residual activity,[19],110%
same,residual activity,[2],108%
same,residual activity,[3],110%
same,residual activity,[4],101%
same,residual activity,[7],113%
same,residual activity,[8],108%
same,residual activity,[11],105%
same,residual activity,[12],127%
same,residual activity,[13],105%
same,residual activity,[16],108%
same,residual activity,[17],108%
same,residual activity,[18],107%
c1ccc2c(-c3ccncc3)c[nH]c2c1,residual activity,[7],103%
same,residual activity,[8],104%
O=c1[nH]c2ccccc2n1C1CCN(Cc2ccc(-c3nc4cc5[nH]cnc5cc4nc3-c3ccccc3)cc2)CC1,residual activity,[1],101%
same,residual activity,[19],108%
same,residual activity,[2],96%
same,residual activity,[3],113%
same,residual activity,[4],120%
same,residual activity,[5],97%
same,residual activity,[6],145%
same,residual activity,[7],98%
same,residual activity,[8],90%
same,residual activity,[20],118%
same,residual activity,[9],69%
same,residual activity,[10],104%
same,residual activity,[11],104%
same,residual activity,[12],102%
same,residual activity,[13],93%
same,residual activity,[14],88%
same,residual activity,[15],93%
same,residual activity,[16],108%
same,residual activity,[17],98%
same,residual activity,[18],107%
COc1cc2ncnc(Nc3ccc(Oc4ccccc4)cc3)c2cc1OC,residual activity,[7],108%
same,residual activity,[8],107%
c1ccc(-c2n[nH]cc2-c2ccnc3ccccc23)nc1,residual activity,[7],96%
O=C1c2ccccc2-c2nc3nnnn3nc21,residual activity,[1],111%
same,residual activity,[19],120%
same,residual activity,[2],111%
same,residual activity,[3],121%
same,residual activity,[4],116%
same,residual activity,[7],103%
same,residual activity,[8],112%
same,residual activity,[20],117%
same,residual activity,[9],100%
same,residual activity,[14],101%
O=C1NC(=O)/C(=C\c2ccc3nccnc3c2)S1,residual activity,[7],106%
same,residual activity,[8],108%
COc1cc(OC)c(/C=C2\C(=O)Nc3ccccc32)c(OC)c1,residual activity,[1],69%
same,residual activity,[5],100%
same,residual activity,[6],91%
same,residual activity,[20],103%
same,residual activity,[9],80%
same,residual activity,[12],105%
same,residual activity,[13],103%
same,residual activity,[14],103%
same,residual activity,[15],101%
same,residual activity,[16],98%
O=[N+]([O-])/C=C/c1ccc2c(c1)OCO2,residual activity,[1],105%
same,residual activity,[19],94%
same,residual activity,[2],97%
same,residual activity,[3],106%
same,residual activity,[4],96%
same,residual activity,[5],124%
same,residual activity,[7],100%
same,residual activity,[8],110%
same,residual activity,[20],125%
same,residual activity,[9],106%
same,residual activity,[10],111%
same,residual activity,[11],111%
same,residual activity,[12],113%
same,residual activity,[15],106%
same,residual activity,[16],103%
same,residual activity,[17],67%
same,residual activity,[18],99%
COc1ccc2c(c[n+](C)c3c4cc5c(cc4ccc23)OCO5)c1OC,residual activity,[5],98%
same,residual activity,[6],73%
same,residual activity,[7],98%
same,residual activity,[8],110%
same,residual activity,[20],82%
same,residual activity,[9],63%
same,residual activity,[10],110%
same,residual activity,[11],100%
same,residual activity,[14],87%
COc1cc2ncnc(Nc3ccc(OCc4ccccc4)cc3)c2cc1OC,residual activity,[1],57%
same,residual activity,[19],106%
same,residual activity,[2],89%
same,residual activity,[3],119%
same,residual activity,[4],114%
same,residual activity,[5],88%
same,residual activity,[7],104%
same,residual activity,[8],122%
same,residual activity,[20],99%
same,residual activity,[9],103%
same,residual activity,[10],117%
same,residual activity,[11],114%
same,residual activity,[12],123%
same,residual activity,[13],106%
same,residual activity,[14],105%
same,residual activity,[15],101%
same,residual activity,[16],105%
same,residual activity,[17],108%
same,residual activity,[18],104%
COc1ccc2c(c1)/C(=C/c1cnc[nH]1)C(=O)N2,residual activity,[1],82%
same,residual activity,[3],76%
same,residual activity,[4],20%
same,residual activity,[18],96%
Ic1cccc(CSc2nnc(-c3ccncc3)o2)c1,residual activity,[7],116%
Cn1c2ccccc2c2c3c(c4c5ccccc5n(CCC#N)c4c21)CNC3=O,residual activity,[7],106%
same,residual activity,[8],105%
O=Nc1c(-c2c(O)[nH]c3ccccc23)[nH]c2ccccc12,residual activity,[7],107%
same,residual activity,[8],98%
Cc1cc(Nc2nc(-c3ccccc3)nc3ccccc23)n[nH]1,residual activity,[7],113%
same,residual activity,[8],101%
Oc1ccc(-c2nc(-c3ccc(F)cc3)c(-c3ccncc3)[nH]2)cc1,residual activity,[7],113%
same,residual activity,[8],112%
CO[C@H]1C[C@@H]2CC[C@@H](C)[C@@](O)(O2)C(=O)C(=O)N2CCCC[C@H]2C(=O)O[C@H]([C@H](C)C[C@@H]2CC[C@@H](O)[C@H](OC)C2)CC(=O)[C@H](C)/C=C(\C)[C@@H](O)[C@@H](OC)C(=O)[C@H](C)C[C@H](C)/C=C/C=C/C=C/1C,residual activity,[7],105%
same,residual activity,[8],98%
CN(C)c1ccc(/C=C2\C(=O)Nc3ccccc32)cc1,residual activity,[7],112%
same,residual activity,[8],121%
NC(=O)Nc1sc(-c2ccc(F)cc2)cc1C(N)=O,residual activity,[7],114%
same,residual activity,[8],109%
O=C1c2ccccc2-[n+]2ccc3c([nH]c4ccccc43)c21,residual activity,[7],108%
same,residual activity,[8],107%
Cc1nc(-c2ccccc2)c(-c2ccncc2)o1,residual activity,[7],110%
same,residual activity,[8],102%
N#C/C(=C\c1ccc(O)c(O)c1)C(=O)NCc1ccccc1,residual activity,[7],103%
same,residual activity,[8],120%
O=C1NC(=O)c2cc(Nc3ccc(F)cc3)c(Nc3ccc(F)cc3)cc21,residual activity,[7],101%
same,residual activity,[8],107%
Cc1cccc(-c2[nH]c(C(C)(C)C)nc2-c2ccc3c(c2)OCO3)n1,residual activity,[7],100%
same,residual activity,[8],107%
O=C1Nc2ccccc2/C1=C1/Nc2ccccc2/C1=N\OCCC(O)CO (stereo not given),residual activity,[7],113%
same,residual activity,[8],101%
COc1cccc(-c2cc(=O)c3ccccc3o2)c1N,residual activity,[7],106%
same,residual activity,[8],109%
COc1cc2nccc(Oc3ccc(NC(=O)Nc4cc(C)on4)c(Cl)c3)c2cc1OC,residual activity,[7],97%
same,residual activity,[8],101%
O=c1cc(N2CCOCC2)oc2c1ccc1ccccc12,residual activity,[7],103%
same,residual activity,[8],106%
O=C(c1ccccc1)c1ccc(N2CCOCC2)cc1O,residual activity,[7],96%
same,residual activity,[8],98%
Oc1c2ccccc2c2c3c(cccc13)N=N2,residual activity,[8],110%
O=S(=O)(NCCNC/C=C/c1ccc(Br)cc1)c1cccc2cnccc12,residual activity,[8],22%
O=[N+]([O-])c1ccc(-c2nc(-c3ccc(F)cc3)c(-c3ccncc3)[nH]2)cc1,residual activity,[7],112%
same,residual activity,[8],103%
O=C(Nc1cccc(Nc2cc(Nc3cccc(C(F)(F)F)c3)ncn2)c1)C1CC1,residual activity,[7],96%
same,residual activity,[8],99%
O=C1NC(=O)c2c1c1c3ccccc3[nH]c1c1[nH]c3cc(Br)ccc3c21,residual activity,[7],103%
same,residual activity,[8],106%
NCCNc1ncc(C(N)=O)c(Nc2cccc(C(F)(F)F)c2)n1,residual activity,[8],112%
CO[C@H]1[C@@H](OC)C[C@H](C)[C@@H](OC)C2=CC(=O)C=C(NC(=O)/C(C)=C/C=C/[C@H](OC)[C@@H](OC(N)=O)/C(C)=C/[C@@H]1C)C2=O,residual activity,[7],112%
same,residual activity,[8],114%
Cn1cc(/C=C2\C(=O)Nc3ccc(S(N)(=O)=O)cc32)c2ccccc21,residual activity,[7],96%
same,residual activity,[8],101%
COc1cc2c(cc1OC)-c1n[nH]c(Nc3cccc(F)c3)c1C2,residual activity,[7],107%
same,residual activity,[8],107%
Nc1ncnc2[nH]nc(Nc3ccc(F)cc3)c12,residual activity,[7],111%
same,residual activity,[8],109%
CC#CC(=O)Nc1cc2c(Nc3ccc(F)c(Cl)c3)ncnc2cn1,residual activity,[7],101%
same,residual activity,[8],107%
CC(C)(C)n1nc(Cc2cccc3ccccc23)c2c(N)ncnc21,residual activity,[7],96%
same,residual activity,[8],107%
O=C(Nc1cccc(Nc2nccc(Nc3cccc(C(F)(F)F)c3)n2)c1)C1CC1,residual activity,[7],103%
same,residual activity,[8],104%
O=C(O)c1ccc2c3c1cccc3c(=O)n1c3ccccc3nc21,residual activity,[7],111%
same,residual activity,[8],100%
COc1ccc(S(=O)(=O)N(CCO)c2ccccc2CN(C)C/C=C/c2ccc(Cl)cc2)cc1,residual activity,[7],116%
same,residual activity,[8],112%
Cn1cnc2cc3c(Nc4cccc(Br)c4)ncnc3cc21,residual activity,[7],95%
same,residual activity,[8],109%
O=C1Nc2cc(Br)ccc2/C1=C1/Nc2ccccc2/C1=N\O,residual activity,[7],114%
same,residual activity,[8],107%
Cc1ccc(NC2=CC(=O)c3sc(C)nc3C2=O)cc1,residual activity,[7],111%
same,residual activity,[8],107%
